Experimental data taken from PubChem BioAssay (EPA / NIEHS).
Inconclusive results are not listed. Calls of active or inactive are those of the source. How the source made its calls, unless noted: active means hit-call score of the fitted dose curve at least 0.9, where 1 is the maximum; inactive means score below 0.9.

Legend:
[1] = target: Retinoic acid receptor RXR-alpha (Homo sapiens) (UniProt P19793); test: ATG_RXRa_TRANS: Attagene TRANS-FACTORIAL HepG2 Assay for human Retinoid X Receptor alpha (RXRa) (AID 2283012; active means hit-call score of the fitted dose curve at least 0.9, where 1 is the maximum)
Sequence of Retinoic acid receptor RXR-alpha (Homo sapiens) (P19793 whole entry, looked up, the tested form may be a part): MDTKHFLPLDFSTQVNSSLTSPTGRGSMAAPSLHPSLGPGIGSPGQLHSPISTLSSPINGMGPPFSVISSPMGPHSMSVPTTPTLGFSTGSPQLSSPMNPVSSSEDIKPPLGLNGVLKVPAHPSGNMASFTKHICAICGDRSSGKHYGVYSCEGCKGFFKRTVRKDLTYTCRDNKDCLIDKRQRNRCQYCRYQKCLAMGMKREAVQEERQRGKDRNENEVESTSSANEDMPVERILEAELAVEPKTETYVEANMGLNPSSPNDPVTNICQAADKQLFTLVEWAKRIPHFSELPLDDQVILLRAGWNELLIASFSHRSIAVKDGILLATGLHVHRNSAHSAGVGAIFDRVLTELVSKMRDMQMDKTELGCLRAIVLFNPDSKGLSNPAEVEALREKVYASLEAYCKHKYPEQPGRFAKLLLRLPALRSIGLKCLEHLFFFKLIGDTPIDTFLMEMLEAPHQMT
Outline: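 Read-out: fluorescent reporter-transcript fragments quantified by capillary electrophoresis after RT-PCR. Transiently transfected HepG2 cells carrying GAL4-UAS reporters and NR-GAL4 chimeras were exposed to chemical for 24 h; activity scored as increase over DMSO.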

[2] = target: human Retinoid X Receptor beta (RXRb), RXRB (gene 6257) (UniProt P28702); test: ATG_RXRb_TRANS: Attagene TRANS-FACTORIAL HepG2 Assay for human Retinoid X Receptor beta (RXRb) (AID 2283013; active means hit-call score of the fitted dose curve at least 0.9, where 1 is the maximum)
Sequence of human Retinoid X Receptor beta (RXRb), RXRB (gene 6257) (P28702 whole entry, looked up, the tested form may be a part): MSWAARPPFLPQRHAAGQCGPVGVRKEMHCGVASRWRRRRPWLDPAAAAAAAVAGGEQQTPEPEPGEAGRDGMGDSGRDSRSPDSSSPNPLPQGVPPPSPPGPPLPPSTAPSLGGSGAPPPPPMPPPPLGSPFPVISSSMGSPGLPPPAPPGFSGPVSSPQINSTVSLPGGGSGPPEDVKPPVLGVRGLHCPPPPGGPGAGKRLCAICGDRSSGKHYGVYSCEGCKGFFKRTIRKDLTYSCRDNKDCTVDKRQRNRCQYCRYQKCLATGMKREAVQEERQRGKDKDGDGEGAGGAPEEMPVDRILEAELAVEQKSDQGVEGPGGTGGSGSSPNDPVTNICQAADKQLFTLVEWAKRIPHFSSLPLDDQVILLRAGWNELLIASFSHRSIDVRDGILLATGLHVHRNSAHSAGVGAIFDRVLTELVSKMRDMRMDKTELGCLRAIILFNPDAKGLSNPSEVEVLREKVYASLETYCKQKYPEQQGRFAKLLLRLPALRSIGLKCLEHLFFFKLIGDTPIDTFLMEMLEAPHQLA
Outline: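 Read-out: reporter mRNA induction via RT-PCR plus capillary electrophoresis fluorescence, analysed as signal increase relative to DMSO. Cells were human HepG2, transiently transfected with GAL4-UAS reporter constructs and chimeric receptor-Gal4 fusions, dosed for 24 h.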

[3] = target: human Thyroid Receptor alpha (THRa1), THRA (gene 7067) (UniProt P10827); test: ATG_THRa1_TRANS: Attagene TRANS-FACTORIAL HepG2 Assay for human Thyroid Receptor alpha (THRa1) (AID 2283014; active means hit-call score of the fitted dose curve at least 0.9, where 1 is the maximum)
Sequence of human Thyroid Receptor alpha (THRa1), THRA (gene 7067) (P10827 whole entry, looked up, the tested form may be a part): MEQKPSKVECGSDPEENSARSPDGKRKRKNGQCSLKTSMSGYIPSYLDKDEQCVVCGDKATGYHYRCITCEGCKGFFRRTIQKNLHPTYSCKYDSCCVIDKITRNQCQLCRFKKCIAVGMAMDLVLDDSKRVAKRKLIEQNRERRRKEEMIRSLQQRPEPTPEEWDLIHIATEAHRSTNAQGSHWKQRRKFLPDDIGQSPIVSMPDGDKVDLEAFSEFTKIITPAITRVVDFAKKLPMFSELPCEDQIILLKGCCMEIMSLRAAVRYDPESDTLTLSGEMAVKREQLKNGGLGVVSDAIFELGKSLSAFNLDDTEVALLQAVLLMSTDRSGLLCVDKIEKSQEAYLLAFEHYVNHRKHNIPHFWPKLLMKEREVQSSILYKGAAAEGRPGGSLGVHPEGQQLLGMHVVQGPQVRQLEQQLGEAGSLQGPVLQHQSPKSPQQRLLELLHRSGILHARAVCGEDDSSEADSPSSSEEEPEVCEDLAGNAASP
Outline: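 Measured here is mRNA from a GAL4-UAS reporter in transfected HepG2 cells carrying a Gal4-fused receptor, 24 h post-dose. DMSO served as negative control and baseline.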

[4] = read-out: E-selectin (Homo sapiens) (UniProt P16581); test: BSK_3C_Eselectin: BioMAP Diversity Plus: 3C Assay for Eselectin Biomarker Activity (AID 2283015); details: primary human endothelial cells (HUVEC); actives raise or lower the signal
Outline: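 Endpoint derived by bidirectional fitting against DMSO vehicle; signal is ELISA-detected E-selectin from primary HUVEC at 24 h post-dosing, with parallel SRB staining (0.1% SRB, 560 nm) flagging cytotoxicity.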

[5] = read-out: Interleukin-1 alpha (IL1a), IL1A (gene 3552); test: BSK_BE3C_IL1a: BioMAP Diversity Plus: BE3C Assay for Interleukin-1 alpha (IL1a) Biomarker Activity (AID 2283016); details: primary human bronchial epithelial cells; actives raise or lower the signal
Outline: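 ELISA read-out of IL-1a from human lung bronchial epithelial primary cells, 24 h post-dose. Gain or loss of signal fitted relative to DMSO negative control.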

[6] = read-out: Monocyte Chemoattractant Protein-1 (MCP1), CCL2 (gene 6347); test: BSK_3C_MCP1: BioMAP Diversity Plus: 3C Assay for Monocyte Chemoattractant Protein-1 (MCP1) Biomarker Activity (AID 2283017); details: primary human endothelial cells (HUVEC); actives raise or lower the signal
Outline: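 Using human vascular primary endothelium, researchers measured MCP-1 by ELISA 24 h after treatment, with DMSO serving as negative control for bidirectional fitting.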

[7] = read-out: Monocyte Chemoattractant Protein-1 (MCP1), CCL2 (gene 6347); test: BSK_4H_MCP1: BioMAP Diversity Plus: 4H Assay for Monocyte Chemoattractant Protein-1 (MCP1) Biomarker Activity (AID 2283018); details: primary human endothelial cells (HUVEC); actives raise or lower the signal
Outline: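 HUVEC primary cells, 24 h post-dose, MCP-1 by ELISA. Gain or loss of signal fitted bidirectionally vs DMSO baseline. Cytotoxicity: SRB stain (0.1% after 10% TCA fixation), read 560 nm, parallel cultures.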

[8] = read-out: Human Leukocyte Antigen - DR isotype (HLADR), HLA-DRA (gene 3122); test: BSK_3C_HLADR: BioMAP Diversity Plus: 3C Assay for Human Leukocyte Antigen - DR isotype (HLADR) Biomarker Activity (AID 2283019); details: primary human endothelial cells (HUVEC); actives raise or lower the signal
Outline: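 Compound added to primary HUVEC cultures, 24 h incubation, then HLA-DR determined by ELISA; endpoint derived by bidirectional fitting relative to DMSO negative control.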

[9] = read-out: Interleukin-8 (IL8), CXCL8 (gene 3576); test: BSK_3C_IL8: BioMAP Diversity Plus: 3C Assay for Interleukin-8 (IL8) Biomarker Activity (AID 2283020); details: primary human endothelial cells (HUVEC); actives raise or lower the signal
Outline: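 HUVEC, 3C stimulation; 24 h compound exposure; IL-8 read by ELISA; gain or loss of signal fitted relative to DMSO control.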

[10] = read-out: Monokine induced gamma interferon (MIG), CXCL9 (gene 4283); test: BSK_3C_MIG: BioMAP Diversity Plus: 3C Assay for Monokine induced gamma interferon (MIG) Biomarker Activity (AID 2283021); details: primary human endothelial cells (HUVEC); actives raise or lower the signal;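 on AC50: MIG protein level measured by immunoassay in the treated endothelial cultures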
Outline: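 HUVEC, 3C system; 24 h chemical exposure; MIG by ELISA; bidirectional fit vs DMSO baseline.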

[11] = BSK_3C_SRB: Viability Assessment in the BioMAP Diversity Plus: 3C Assay (AID 2283023); details: primary human endothelial cells (HUVEC);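 further: cells read 24 h after compound dosing; fitted both ways against DMSO so a hit may be signal rise or drop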
Outline: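 Overt cytotoxicity is gauged in parallel confluent HUVEC cultures by SRB total-protein staining at the time of biomarker measurement, 24 h after dosing. Gain or loss of signal is fitted versus DMSO.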

[12] = read-out: Matrix Metallopeptidase 1 (MMP1), MMP1 (gene 4312); test: BSK_BE3C_MMP1: BioMAP Diversity Plus: BE3C Assay for Matrix Metallopeptidase 1 (MMP1) Biomarker Activity (AID 2283024); details: primary human bronchial epithelial cells; actives raise or lower the signal
Outline: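 ELISA read-out of MMP1 in human lung bronchial epithelial primary cultures, 24 h post-dose; bidirectional curve fit vs DMSO baseline, gain or loss of signal scored.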

[13] = BSK_3C_Vis: BioMAP Diversity Plus: 3C Assay for Morphology Visualization (AID 2283025); details: primary human endothelial cells (HUVEC);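 further: fitted both ways so gain or loss versus DMSO counts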;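 on AC50: light microscopy image of cell morphology used as background control; cells imaged 24 h after dosing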
Outline: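 HUVEC, 3C system; light microscopy of morphology at 24 h post-dose. Bidirectional fit vs DMSO baseline. Secondary readout, background-control function.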

[14] = read-out: Pselectin, SELP (gene 6403); test: BSK_4H_Pselectin: BioMAP Diversity Plus: 4H Assay for Pselectin Biomarker Activity (AID 2283026); details: primary human endothelial cells (HUVEC); actives raise or lower the signal
Outline: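 HUVEC, 24 h chemical exposure; P-selectin read by ELISA. Bidirectional curve fit vs DMSO baseline; gain or loss of signal scored.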

[15] = BSK_4H_SRB: Viability Assessment in the BioMAP Diversity Plus: 4H Assay (AID 2283027); details: primary human endothelial cells (HUVEC);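 further: cells exposed to compound for 24 h before staining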;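 on AC50: curves fitted both ways versus DMSO so AC50 may be loss or gain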
Outline: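 HUVEC, 24 h post-dose; 10% TCA fix, 0.1% SRB stain, A560 nm. Total protein = overt cytotoxicity, parallel to biomarker read. Bidirectional fit vs DMSO baseline.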

[16] = BSK_BE3C_SRB: Viability Assessment in the BioMAP Diversity Plus: BE3C Assay (AID 2283028); details: primary human bronchial epithelial cells;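 further: measured 24 h after chemical dosing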
Outline: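 SRB total-protein staining (0.1%, after TCA fixation) of chemically dosed human bronchial epithelial primary cells at 24 h; DMSO serves as the negative control for bidirectional curve fitting.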

[17] = read-out: Thrombomodulin, THBD (gene 7056); test: BSK_3C_Thrombomodulin: BioMAP Diversity Plus: 3C Assay for Thrombomodulin Biomarker Activity (AID 2283029); details: primary human endothelial cells (HUVEC); actives raise or lower the signal
Outline: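 HUVEC, 3C conditions; compound 24 h; thrombomodulin by ELISA; bidirectional curve fit vs DMSO baseline; parallel SRB total-protein staining for cytotoxicity.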

[18] = read-out: Urokinase-type plasminogen activator receptor (uPAR), PLAUR (gene 5329); test: BSK_4H_uPAR: BioMAP Diversity Plus: 4H Assay for Urokinase-type plasminogen activator receptor (uPAR) Biomarker Activity (AID 2283030); details: primary human endothelial cells (HUVEC); actives raise or lower the signal
Outline: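 Endpoint derived via bidirectional curve fitting against DMSO baseline; readout was ELISA detection of uPAR on umbilical vein endothelial cells at 24 h post-treatment, with SRB-stained parallel cultures assessing cytotoxicity.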

[19] = read-out: Vascular endothelial growth factor receptor 2 (Homo sapiens) (UniProt P35968); test: BSK_4H_VEGFRII: BioMAP Diversity Plus: 4H Assay for Vascular endothelial growth factor receptor 2 (VEGFR2) Biomarker Activity (AID 2283031); details: primary human endothelial cells (HUVEC); actives raise or lower the signal;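 on AC50: cell-surface VEGFR2 protein level quantified by ELISA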
Outline: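 In this multiplexed HUVEC system, biomarker ELISA was performed after 24 h chemical exposure. Parallel SRB staining (TCA fixation, 560 nm) tracked cytotoxicity; DMSO served as baseline.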

[20] = target: human Vitamin D Receptor (VDR), VDR (gene 7421) (UniProt P11473); test: ATG_VDR_TRANS: Attagene TRANS-FACTORIAL HepG2 Assay for human Vitamin D Receptor (VDR) (AID 2283022; active means hit-call score of the fitted dose curve at least 0.9, where 1 is the maximum)
Sequence of human Vitamin D Receptor (VDR), VDR (gene 7421) (P11473 whole entry, looked up): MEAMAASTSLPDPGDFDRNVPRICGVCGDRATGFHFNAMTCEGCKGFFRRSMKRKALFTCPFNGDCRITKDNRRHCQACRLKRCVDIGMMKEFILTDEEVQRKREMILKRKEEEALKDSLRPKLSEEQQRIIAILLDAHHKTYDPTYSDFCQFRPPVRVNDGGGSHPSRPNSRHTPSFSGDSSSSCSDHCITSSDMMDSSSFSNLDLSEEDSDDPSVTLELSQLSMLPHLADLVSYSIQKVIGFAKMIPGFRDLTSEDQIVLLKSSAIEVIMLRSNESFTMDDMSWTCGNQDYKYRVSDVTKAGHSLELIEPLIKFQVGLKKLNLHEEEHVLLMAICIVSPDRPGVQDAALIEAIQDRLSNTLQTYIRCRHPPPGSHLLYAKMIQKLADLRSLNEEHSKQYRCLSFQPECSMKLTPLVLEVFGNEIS
Outline: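 Multiplexed TRANS reporter in HepG2; 24 h treatment; reporter mRNA by RT-PCR plus capillary electrophoresis; upregulation scored relative to DMSO.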

Measured: AC50

Sequence of E-selectin (Homo sapiens) (P16581 whole entry, looked up): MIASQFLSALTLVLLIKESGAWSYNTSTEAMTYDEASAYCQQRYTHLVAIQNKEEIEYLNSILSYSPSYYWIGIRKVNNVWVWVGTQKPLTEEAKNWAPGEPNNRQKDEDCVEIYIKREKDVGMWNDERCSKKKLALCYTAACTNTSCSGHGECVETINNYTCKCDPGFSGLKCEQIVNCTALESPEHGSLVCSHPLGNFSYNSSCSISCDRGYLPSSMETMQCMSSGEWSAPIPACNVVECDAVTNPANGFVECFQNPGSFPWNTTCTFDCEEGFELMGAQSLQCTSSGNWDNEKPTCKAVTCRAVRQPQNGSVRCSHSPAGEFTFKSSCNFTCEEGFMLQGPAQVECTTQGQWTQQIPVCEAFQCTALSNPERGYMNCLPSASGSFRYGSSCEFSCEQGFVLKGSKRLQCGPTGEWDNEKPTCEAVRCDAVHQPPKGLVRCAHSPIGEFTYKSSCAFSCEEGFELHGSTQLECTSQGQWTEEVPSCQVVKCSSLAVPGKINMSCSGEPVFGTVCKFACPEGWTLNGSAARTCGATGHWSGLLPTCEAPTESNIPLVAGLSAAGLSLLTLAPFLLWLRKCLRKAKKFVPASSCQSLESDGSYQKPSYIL

C=COC(=O)C(C)(C)CCCCCC
active: [2] 62 µM | [4] 32.7 µM | [5] 34.9 µM | [6] 31.3 µM | [7] 20 µM | [8] 33.6 µM | [9] 30.2 µM | [10] 33.9 µM | [11] 34.6 µM | [12] 3.97 µM | [13] 37.8 µM | [14] 32.4 µM | [15] 34.3 µM | [17] 20 µM | [18] 32.6 µM | [19] 25.6 µM
inactive: [1] | [3] | [16]

CCC(C)c1ccccc1O (configuration not stated)
active: [2] 72.8 µM
not listed: [3]
inactive: all other assays above

Cc1ccc(S(=O)(=O)O)cc1
inactive: [1] | [2] | [3] | [20]

CC1=NN(c2ccccc2)C(=O)C1
not listed: [20]
inactive: all other assays above

CCCCCCc1ccc(N)cc1
inactive: [1] | [2] | [3] | [20]

CS(=O)(=O)c1ccc([C@@H](CC2CCCC2)C(=O)Nc2cnccn2)cc1Cl
active: [11] 30.3 µM | [12] 9.05 µM | [15] 19.2 µM | [18] 22.7 µM
not listed: [20]
inactive: all other assays above

CC1CNCC(C)O1 (configuration not stated)
inactive: [1] | [2] | [3] | [20]

O=C1Cc2ccccc2N1c1c(Cl)cccc1Cl
inactive: [1] | [2] | [3] | [20]
